From PubChem BioAssay
Most compounds without a hit are left out; they make up all but 4.1% or so of the library.
hgDAF12 agonist: agonists of H. glycines DAF-12 nuclear receptor | HEK293 GAL4-hgDAF12 UAS-luciferase reporter, agonist luminescence; normalized to butyrate control | activation, % at 6.8 µM | actives 1.8% (n = 370,000);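 active = activation above a cutoff set at the mean of all screened compounds plus 3 SD, cut at about 10% in these data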;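 also: 0% = DMSO wells and 100% = sodium butyrate wells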
DAX1 inh-1: blocks DAX1 repression of SF-1 activated StAR promoter; HEK293T StAR-luciferase reporter, SF-1/DAX-1 repression relief; AID 652010; inhibition, % at 6.8 µM; actives 1.1% (n = 370,000);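 active = inhibition above the mean over all tested compounds plus 3 SD, cut at about 3.6% in these data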;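 also: 0% = DAX-1 cells with DMSO and 100% = cells lacking DAX-1 with DMSO; higher inhibition means more luminescence from relief of DAX-1 repression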
DAX1 inh-2: NR0B1 (DAX1) inhibition | AID 504766 | P51843 | HEK293 Gal4-DAX1 luciferase reporter, luminescence | actives 0.99% (n = 340,000) | inhibition, % at 6.75 µM;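 active = inhibition above the mean over all tested compounds plus 3 SD, cut at about 4.2% in these data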;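 also: 0% = DAX1-transfected cells with DMSO and 100% = empty-vector control cells with DMSO; inhibition shows as a rise in luminescence from relieved DAX1 repression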
Target sequence (P51843 207-470 limits assumed): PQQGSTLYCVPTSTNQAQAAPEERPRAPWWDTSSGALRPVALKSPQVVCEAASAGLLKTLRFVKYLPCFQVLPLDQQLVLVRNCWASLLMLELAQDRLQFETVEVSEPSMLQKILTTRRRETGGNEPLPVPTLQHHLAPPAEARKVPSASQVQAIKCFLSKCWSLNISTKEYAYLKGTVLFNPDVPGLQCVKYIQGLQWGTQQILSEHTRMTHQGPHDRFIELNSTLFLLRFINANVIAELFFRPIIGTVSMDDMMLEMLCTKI
ssDAF12 agonist: activators of S. stercoralis DAF-12 nuclear receptor; HEK293 ssDAF-12/GRIP1 lit1-tk-luc reporter, luminescence; % of 3 µM dafachronic acid response; activation, % at 6.8 µM; actives 1% (n = 370,000); AID 652126;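 active = activation above the mean over all tested compounds plus 3 SD, cut at about 0.9% in these data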;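 also: 0% = DMSO-only wells and 100% = 3 µM delta7-dafachronic acid wells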
hcDAF12 agonist: H. contortus DAF-12 activation, primary screen | activation, % at 6.8 µM | actives 1.4% (n = 370,000) | HEK293 hcDAF-12 lit1-tk-luc reporter, luminescence; 0% DMSO, 100% Δ7-dafachronic acid;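 active = activation above the mean of all tested compounds plus 3 SD, cut at about 5.5% in these data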;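 also: 100% = response to 3 µM Δ7-dafachronic acid high control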
* = called active by the depositor; · = not tested or not shown.

SMILES	hgDAF12 agonist	DAX1 inh-1	DAX1 inh-2	ssDAF12 agonist	hcDAF12 agonist
CCOc1ccc(C(=O)Nc2cc(C)ccn2)cc1	7.0	3.6*	-2.6	0.6	3.6
O=C(CSc1nc2ccsc2c(=O)n1CC1CCC(C(=O)O)CC1)c1ccc(F)cc1 (centres undefined)	11.2*	-0.5	0.5	-1.7	-0.9
CC(C)[C@H](NC(=O)c1ccccc1)C(=O)OCC(=O)NCc1ccc(F)cc1	0.0	-0.8	5.4*	-1.2	-0.2
COc1ccc(S(=O)(=O)NCC(=O)N2CCN(c3ccccn3)CC2)c(OC)c1	-2.7	-0.9	·	-0.9	-3.5
COc1ccc(Cn2ccc3ccc(-c4ccc5ccn(C(=O)c6ccccc6OC)c5c4)cc32)cc1	-0.5	0.2	·	-1.2	-0.3
Cc1cc(C(=O)O)ccc1N/C=C1\CCCC(C)C1=O (centres undefined)	10.7*	2.0	-1.0	0.9	3.1
CN(CCO)C1CN(Cc2cn(Cc3ccccc3C(F)(F)F)nn2)S(=O)(=O)C1 (centres undefined)	2.5	-1.0	·	-0.8	-2.5
Cc1ccsc1C(=O)OCc1cc(=O)n2ccsc2n1	12.8*	4.3*	1.7	0.9*	1.7
Cc1cc(/C=C(\C#N)C(=O)NCCc2c[nH]c3ccccc23)c(C)n1C	-2.2	-0.8	-0.9	-1.5	-3.0
CC(SCC(=O)O)c1nc2ccccc2[nH]1 (centres undefined)	2.5	0.5	1.0	1.0*	-0.3
CCOC(=O)[C@]12CCC=C1N(CCC1=CCCCC1)C(=O)[C@H](CC(=O)N1CCSCC1)C2	-1.7	4.1*	·	-1.1	-1.3
CCN(CC)c1ccc(/C=C(\C#N)c2ccccn2)cc1	·	·	-1.7	·	·
C[C@H]1C2CC(OC(=O)Nc3ccc4c(c3)OCO4)C(C2)[C@H]2CCCCN21 (some centres undefined)	-0.8	-0.2	·	-0.2	1.2
CN(C)CCN(C(=O)c1ccc2ccccc2c1)c1nc2cc3c(cc2s1)OCCO3	7.8	3.7*	0.9	0.1	1.3
C=C(C)c1cccc(C(C)(C)NC(=O)Nc2nncs2)c1	-2.4	0.2	4.8*	-1.5	-1.8
O=c1cc(-c2cccc(Br)c2)oc2cccc(O)c12	-0.1	0.5	0.5	-0.1	5.8*
CC(C)C[C@@H]1COc2cccc(N3CCSCC3)c2S(=O)(=O)N1C	-0.2	-1.0	·	-1.0	2.6
CCOC(=O)N[C@H](C(=O)N1CCC[C@H]1C(=O)NCc1ccccc1)C(C)C	3.8	1.0	·	-0.8	-1.8
c1ccc(-c2nnc(NC3=NCCC3)o2)cc1	9.9	4.1*	-0.5	-0.3	4.7
COc1ccc(CC(=O)c2ccc(O)cc2O)cc1	7.4	3.2	5.8*	0.0	1.2
COc1cccc(-c2cc(C(C)=O)c3n(c2=O)CCC3)c1OC	-0.1	0.8	·	-1.5	-1.3
Cc1csc(NC(=O)c2cccc(C)c2C)n1	6.0	0.1	0.8	-0.3	1.3
Cc1ccc(C(=O)Nc2nc3ccccc3[nH]2)cc1	-3.6	-0.5	-5.2	-0.7	0.5
CC(C)c1ccc(/C=C2\SC(=O)N(CC(=O)NC3CCS(=O)(=O)C3)C2=O)cc1 (centres undefined)	10.9*	2.9	0.0	-1.2	2.0
Cc1ccc(-c2c(NC(=O)C3CC3)nc3ncccn23)cc1	2.6	1.1	·	-1.6	-0.5
SMILES	hgDAF12 agonist	DAX1 inh-1	DAX1 inh-2	ssDAF12 agonist	hcDAF12 agonist
Cc1cc(C)c2oc(C(=O)N(Cc3ccccc3)c3ccccn3)cc(=O)c2c1	-2.8	-0.1	6.3*	-1.5	-2.2
CCOc1ccc(N(C(C)=O)C2C=CS(=O)(=O)C2)cc1 (centres undefined)	2.7	-0.2	5.3*	-1.0	-0.3
c1csc(C2Nc3ccccc3-c3nc4ccccc4n32)c1 (centres undefined)	9.6	2.4	-1.2	0.1	2.5
Cc1ccc(C2=NNC(=Nc3ccc(F)cc3)SC2)cc1	10.9*	0.4	0.2	-0.6	5.7*
C/C(=N\NC(=O)COc1ccccc1-c1ccccc1)c1ccccn1	-10.5	4.0*	-1.9	-1.7	-0.3
CC(C)(C)S(=O)(=O)c1cnc2c(-c3ccsc3)cnn2c1N	-0.8	-0.6	3.3	-1.2	1.0
O=C(CCc1nc(-c2ccccc2F)no1)NCCc1cccc(F)c1	3.3	-0.6	·	-1.0	-1.4
CCCCn1c2ccc(C)cc2c2nnc(SCCN3CCCCC3)nc21	-0.7	-0.4	-0.3	-1.6	-2.5
CCCC1CCC2(CC1)CCC2OC(=S)NCCc1ccc(Cl)cc1 (centres undefined)	-2.5	·	·	-0.8	0.2
